# In PubChem BioAssay (NCATS):
# Results filed as inconclusive are left out. Where a call stands in place of a potency, no number is given. Active and inactive are the calls of the source. Calls follow the shape of the dose curve; as a rule, active = well fitted inhibition curve with a large enough effect; inconclusive = small, poorly fitted or top-dose-only effect; inactive = flat fitted curve, though single readings scatter.
# How the values were obtained:
# TAB109 = test: qHTS profiling for inhibitors of Plasmodium falciparum proliferation (AID 504749); also: nearly all actives have a fitted effect of over 60% in size; details: P. falciparum in erythrocytes, SYBR Green DNA, 72 h; series mostly up to 28.7 µM
# Method in brief: (§1)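 In a 72 h erythrocytic culture (37 C, humidified, 5% CO2) at 2.5% hematocrit and 0.3% starting parasitemia, compounds were tested; SYBR Green I in detergent lysis buffer stained parasite DNA overnight.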
# TAB113 = test: as above; details: P. falciparum in erythrocytes, SYBR Green DNA, 72 h; series mostly up to 28.7 µM
# Method in brief: as §1
# TAB165 = test: as above; details: P. falciparum in erythrocytes, SYBR Green DNA, 72 h; series mostly up to 28.7 µM
# Method in brief: as §1
# W2 = test: as above; details: P. falciparum in erythrocytes, SYBR Green DNA, 72 h; series mostly up to 28.7 µM
# Method in brief: as §1
# [1] = qHTS for Inhibitors of Plasmodium falciparum (7G8) proliferation (AID 504316); also: potency is read from the fitted curve at half-maximal effect; nearly all actives have a fitted effect of over 65% in size
# Method in brief: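 Parasite growth measured as SYBR Green DNA fluorescence (ex 485, em 535 nm) after overnight lysis following 72 h culture at 37 °C, 0.3% parasitemia, 2.5% hematocrit. Values normalized against DMSO and 0.29 uM artemisinin controls, with plate-stack correction.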
# [2] = target: Ubiquitin carboxyl-terminal hydrolase 1 (Homo sapiens) (UniProt O94782); test: Inhibitors of USP1/UAF1: Pilot qHTS (AID 504865);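 also: rhodamine fluorescence freed from ubiquitin-rhodamine substrate followed over time; top concentration of the series differs between compounds; nearly all actives have a fitted effect of over 35% in size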
# Method in brief: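 USP1/UAF1 complex at 1 nM preincubated 15 min at room temperature with compound, then Ub-Rho substrate added at 150 nM final. Fluorescence (480/540 nm) read kinetically in 50 mM HEPES pH 7.8, 0.5 mM EDTA, 1 mM TCEP, 0.1 mg/ml BSA, 0.01% Tween-20.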
# [3] = target: DNA dC->dU-editing enzyme APOBEC-3G (Homo sapiens) (UniProt Q9HC16); test: qHTS for inhibitors of Vif-A3G interactions: Validation (AID 588379)
# Method in brief: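 Yellow fluorescence (Ex 488, Em 500-530) of Vif-coexpressing HeLa A3G-eYFP cells, scanned by Acumen cytometer, reports blocked A3G degradation. Cells plated at 700/well overnight at 37 deg C before compound addition, then a further overnight compound incubation at 37 deg C.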
# Ubiquitin carboxyl-terminal hydrolase 1 (Homo sapiens), sequence (O94782 whole entry, looked up): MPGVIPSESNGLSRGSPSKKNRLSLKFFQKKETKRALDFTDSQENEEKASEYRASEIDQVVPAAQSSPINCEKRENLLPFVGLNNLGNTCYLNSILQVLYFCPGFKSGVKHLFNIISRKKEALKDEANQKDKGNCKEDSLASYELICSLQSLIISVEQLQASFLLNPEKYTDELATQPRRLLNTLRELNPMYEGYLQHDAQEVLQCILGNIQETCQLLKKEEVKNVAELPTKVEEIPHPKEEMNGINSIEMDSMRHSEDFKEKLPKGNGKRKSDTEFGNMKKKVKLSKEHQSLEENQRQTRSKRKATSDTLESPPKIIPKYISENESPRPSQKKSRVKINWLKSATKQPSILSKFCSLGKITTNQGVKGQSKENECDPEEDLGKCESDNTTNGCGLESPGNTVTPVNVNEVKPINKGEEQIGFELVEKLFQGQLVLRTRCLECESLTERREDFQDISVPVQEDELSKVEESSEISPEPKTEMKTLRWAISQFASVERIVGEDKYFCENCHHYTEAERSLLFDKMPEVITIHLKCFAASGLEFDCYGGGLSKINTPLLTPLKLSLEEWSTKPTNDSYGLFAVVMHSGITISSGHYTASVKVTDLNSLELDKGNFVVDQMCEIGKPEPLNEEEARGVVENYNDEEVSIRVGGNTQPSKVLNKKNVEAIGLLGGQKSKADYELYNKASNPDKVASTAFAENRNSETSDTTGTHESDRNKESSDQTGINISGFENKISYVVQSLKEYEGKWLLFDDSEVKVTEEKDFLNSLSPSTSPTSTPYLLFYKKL
# DNA dC->dU-editing enzyme APOBEC-3G (Homo sapiens), sequence (Q9HC16 whole entry, looked up): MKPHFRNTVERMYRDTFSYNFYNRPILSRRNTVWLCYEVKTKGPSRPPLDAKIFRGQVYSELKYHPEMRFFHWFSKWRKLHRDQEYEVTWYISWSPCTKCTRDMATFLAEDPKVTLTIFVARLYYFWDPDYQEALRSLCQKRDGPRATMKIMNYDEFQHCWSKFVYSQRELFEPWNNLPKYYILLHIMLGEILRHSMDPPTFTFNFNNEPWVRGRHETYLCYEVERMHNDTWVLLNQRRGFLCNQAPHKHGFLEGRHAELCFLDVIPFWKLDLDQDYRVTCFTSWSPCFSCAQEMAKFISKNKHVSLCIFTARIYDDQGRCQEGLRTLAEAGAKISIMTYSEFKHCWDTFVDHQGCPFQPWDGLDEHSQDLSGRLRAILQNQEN
structure (smiles),measurement,setting,value
CC(N)C(=O)NCC(=O)NC1CSSCC(C(=O)O)NC(=O)C(CO)NC(=O)C(C(C)O)NC(=O)C(Cc2ccccc2)NC(=O)C(C(C)O)NC(=O)C(CCCCN)NC(=O)C(Cc2c[nH]c3ccccc23)NC(=O)C(Cc2ccccc2)NC(=O)C(Cc2ccccc2)NC(=O)C(CC(N)=O)NC(=O)C(CCCCN)NC1=O (configuration not stated),Potency,TAB109,inactive
same,Potency,TAB113,inactive
same,Potency,TAB165,inactive
same,Potency,W2,inactive
CC(=O)OC[C@H]1O[C@H](C#Cc2ccc(C(C)(C)C)cc2)C=C[C@H]1OC(C)=O,Potency,[1],1690 nM (active)
Cc1ccc2oc(-c3ccccc3)cc(=O)c2c1,Potency,[2],inactive
same,Potency,[3],inactive
